Reference: PubChem BioAssay AID1159580 (chemical genetic matrix, 2015)
About 2,000 (36%) of roughly 5,500 compounds were called active. About 18% were inconclusive and are not listed. Cut-off read from the data, not from the text of the source: active = normalized growth mostly below about 0.91 (no sharp cut-off); inconclusive = no clear call, values can overlap the other calls; inactive = mostly above about 0.92. The list shows a part of the results.

Test: chemical genetic growth profiling, strain panel (AID 1159580);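 note: tested at 20 µM; growth read once vehicle control cultures reached saturation at 30 °C; 1 = growth at the plate median or of vehicle wells; lower values mean less growth of the strain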
Conditions: growth OD

Measured: normalized growth

CC(=O)CC1CCCCN1 (configuration not stated)
inactive: S. cerevisiae deletion strains, locus YJR075W, strain HOC1, hits give low values 1.01 | S. cerevisiae deletion strains, locus YKL009W, strain mrt4, hits give low values 0.996 | S. cerevisiae deletion strains, locus YKL068W, hits give low values 1 | S. cerevisiae deletion strains, locus YKL085W, strain MDH1 (second series), hits give low values 0.983 | S. cerevisiae deletion strains, locus YKL085W, strain MDH1, hits give low values 0.983 | S. cerevisiae deletion strains, locus YKL160W, strain elf1, hits give low values 1.02 | S. cerevisiae deletion strains, locus YKL190W, strain CNB1, hits give low values 1.02 | S. cerevisiae deletion strains, locus YKR001C, strain vps1, hits give low values 0.994 | S. cerevisiae deletion strains, locus YKR026C, strain gcn3, hits give low values 1.02 | S. cerevisiae deletion strains, locus YKR091W, strain srl3, hits give low values 1.02 | S. cerevisiae deletion strains, locus YLL001W, strain dnm1, hits give low values 1.02 | S. cerevisiae deletion strains, locus YLL026W, hits give low values 1.02 | S. cerevisiae deletion strains, locus YLL041C, strain sdh2, hits give low values 1.01 | S. cerevisiae deletion strains, locus YLR027C, strain aat2, hits give low values 1.03 | S. cerevisiae deletion strains, locus YLR039C, strain RIC1, hits give low values 1.06 | S. cerevisiae deletion strains, locus YLR058C, strain SHM2, hits give low values 1.02 | S. cerevisiae deletion strains, locus YLR102C, strain apc9, hits give low values 0.996 | S. cerevisiae deletion strains, locus YLR113W, strain HOG1, hits give low values 0.981 | S. cerevisiae deletion strains, locus YLR221C, strain rsa3, hits give low values 1.03 | S. cerevisiae deletion strains, locus YLR258W, strain gsy2, hits give low values 1.02 | S. cerevisiae deletion strains, locus YLR262C, strain YPT6 (second series), hits give low values 1.03 | S. cerevisiae deletion strains, locus YLR262C, strain YPT6, hits give low values 1.1 | S. cerevisiae deletion strains, locus YLR268W, strain sec22, hits give low values 0.993 | S. cerevisiae deletion strains, locus YLR320W, strain mms22, hits give low values 1.04 | S. cerevisiae deletion strains, locus YLR330W, strain CHS5, hits give low values 1.01 | S. cerevisiae deletion strains, locus YLR342W, strain FKS1 (second series), hits give low values 0.993 | S. cerevisiae deletion strains, locus YLR342W, strain FKS1, hits give low values 1.02 | S. cerevisiae deletion strains, locus YLR357W, strain rsc2, hits give low values 0.995 | S. cerevisiae deletion strains, locus YLR370C, strain arc18, hits give low values 1.02 | S. cerevisiae deletion strains, locus YLR371W, strain rom2, hits give low values 0.994 | S. cerevisiae deletion strains, locus YLR384C, strain iki3, hits give low values 1.01 | S. cerevisiae deletion strains, locus YLR418C, strain cdc73, hits give low values 1 | S. cerevisiae deletion strains, locus YML016C, strain PPZ1, hits give low values 1.02 | S. cerevisiae deletion strains, locus YML032C, strain rad52, hits give low values 0.982 | S. cerevisiae deletion strains, locus YML120C, strain ndi1, hits give low values 1.02 | S. cerevisiae deletion strains, locus YML124C, strain tub3, hits give low values 0.995 | S. cerevisiae deletion strains, locus YMR058W, strain fet3, hits give low values 1.02 | S. cerevisiae deletion strains, locus YMR078C, strain ctf18, hits give low values 0.99 | S. cerevisiae deletion strains, locus YMR125W, strain sto1, hits give low values 1 | S. cerevisiae deletion strains, locus YMR129W, hits give low values 1.01 | S. cerevisiae deletion strains, locus YMR205C, strain PFK2, hits give low values 1.04 | S. cerevisiae deletion strains, locus YMR223W, strain ubp8, hits give low values 0.997 | S. cerevisiae deletion strains, locus YMR231W, strain pep5, hits give low values 1.01 | S. cerevisiae deletion strains, locus YMR263W, strain SAP30, hits give low values 1.02 | S. cerevisiae deletion strains, locus YMR307W, strain GAS1, hits give low values 1.08 | S. cerevisiae deletion strains, locus YNL067W, strain RPL9B, hits give low values 1.02 | S. cerevisiae deletion strains, locus YNL071W, strain lat1, hits give low values 1.02 | S. cerevisiae deletion strains, locus YNL128W, strain TEP1, hits give low values 1.01 | S. cerevisiae deletion strains, locus YNL153C, strain GIM3, hits give low values 1.02 | S. cerevisiae deletion strains, locus YNL183C, strain NPR1, hits give low values 0.954 | S. cerevisiae deletion strains, locus YNL209W, strain ssb2, hits give low values 1.02 | S. cerevisiae deletion strains, locus YNL233W, strain BNI4, hits give low values 1.02 | S. cerevisiae deletion strains, locus YNL248C, strain rpa49, hits give low values 1.01 | S. cerevisiae deletion strains, locus YNL250W, strain rad50, hits give low values 0.993 | S. cerevisiae deletion strains, locus YNL271C, strain bni1, hits give low values 0.993 | S. cerevisiae deletion strains, locus YNL298W, strain CLA4, hits give low values 0.988 | S. cerevisiae deletion strains, locus YNL307C, strain MCK1, hits give low values 0.995 | S. cerevisiae deletion strains, locus YNL322C, strain KRE1 (second series), hits give low values 1.01 | S. cerevisiae deletion strains, locus YNL322C, strain KRE1, hits give low values 1.01 | S. cerevisiae deletion strains, locus YNR049C, strain mso1, hits give low values 1.02 | S. cerevisiae deletion strains, locus YNR052C, strain pop2, hits give low values 0.98 | S. cerevisiae deletion strains, locus YOL006C, strain TOP1, hits give low values 1.04 | S. cerevisiae deletion strains, locus YOL012C, strain htz1 0.894 | S. cerevisiae deletion strains, locus YOL147C, strain pex11, hits give low values 0.993 | S. cerevisiae deletion strains, locus YOR001W, strain rrp6, hits give low values 1 | S. cerevisiae deletion strains, locus YOR061W, strain CKA2, hits give low values 1.01 | S. cerevisiae deletion strains, locus YOR069W, strain VPS5, hits give low values 0.999 | S. cerevisiae deletion strains, locus YOR070C, strain gyp1, hits give low values 1.03 | S. cerevisiae deletion strains, locus YOR080W, strain dia2, hits give low values 1.02 | S. cerevisiae deletion strains, locus YOR083W, strain WHI5, hits give low values 1.03 | S. cerevisiae deletion strains, locus YOR106W, strain vam3, hits give low values 1.01 | S. cerevisiae deletion strains, locus YOR136W, strain idh2, hits give low values 0.977 | S. cerevisiae deletion strains, locus YOR144C, strain elg1, hits give low values 1 | S. cerevisiae deletion strains, locus YOR184W, strain ser1, hits give low values 0.974 | S. cerevisiae deletion strains, locus YOR231W, strain MKK1, hits give low values 0.983 | S. cerevisiae deletion strains, locus YOR265W, strain rbl2, hits give low values 1.01 | S. cerevisiae deletion strains, locus YOR270C, strain vph1, hits give low values 1.05 | S. cerevisiae deletion strains, locus YOR290C, strain snf2, hits give low values 1 | S. cerevisiae deletion strains, locus YOR316C, strain cot1, hits give low values 0.991 | S. cerevisiae deletion strains, locus YPL051W, strain arl3, hits give low values 1.03 | S. cerevisiae deletion strains, locus YPL055C, strain LGE1, hits give low values 1.04 | S. cerevisiae deletion strains, locus YPL078C, strain atp4, hits give low values 1.02 | S. cerevisiae deletion strains, locus YPL106C, strain sse1, hits give low values 1 | S. cerevisiae deletion strains, locus YPL240C, strain hsp82, hits give low values 1.01 | S. cerevisiae deletion strains, locus YPL241C, strain CIN2, hits give low values 0.995 | S. cerevisiae deletion strains, locus YPL256C, strain CLN2, hits give low values 0.967 | S. cerevisiae deletion strains, locus YPR119W, strain clb2, hits give low values 0.993 | S. cerevisiae deletion strains, locus YPR141C, strain kar3, hits give low values 0.99 | S. cerevisiae deletion strains, locus YPR163C, strain tif3, hits give low values 0.993 | S. cerevisiae deletion strains, locus YPR167C, strain met16, hits give low values 0.987 | S. cerevisiae deletion strains, strain wtn01, hits give low values 1 | S. cerevisiae strains, strain wild type, hits give low values 1.02
